# According to the supplement of paper PMC10338343:
# ± gives the standard deviation. Whole data set: some 6,600 sequences, median “pre-steady-state target cleavage rate” near 0.07, cut for the highest 2% near 0.72. Only a selection was taken, and the highest values are over-represented in it overall.
# System: MIWI (PIWIL1) piRISC loaded with Kctd7 piRNA (30 nt)
# Test: pre-steady-state target cleavage rate (min^-1); MIWI and MILI are mouse PIWI proteins and EfPiwi is from a freshwater sponge; tags in brackets are library labels; higher = faster piRNA-guided slicing of the target
# Conditions: guide: Kctd7 piRNA 5'p-UGUUAAUCUCUCAGAGAAGGUGACAGUGAU; auxiliary factor: 500 nM mouse GTSF1
# Outline: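 Reactions were run for 0–8 or 0–960 min at 33 °C in HEPES–potassium acetate buffer, combining 1 nM active affinity-purified piRISC with one synthetic guide, […] transcribed, DNA-blocked target RNA library and, in some cases, 500 nM GTSF1 partner protein. Sequencing of uncleaved targets followed, with normalisation to depth and to weakly complementary targets. Three trials were pooled, k3 was capped at 0.0001 min^-1, and the pre-steady-state cleavage rate was taken from a burst-and-steady-state fit.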
# 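Also: 1 nM active piRISC with 0.1 nM target library at 33 °C single turnover.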
row,Sequence,pre-steady-state target cleavage rate
1,UACACUUGUCACCUUCUCUGAGAGAUUAACA,0.631 ± 0.088
2,AUCACUGUCAGCUUCUCUGUGAGAUUAACA,0.237 ± 0.013
3,UUCACUGUCAGCUUCUCUGAGAGAUUAACA,0.723 ± 0.032
4,UAGAGUGUCACCUUCUCUGAGAGAUAAACA,0.362 ± 0.038
5,UACACGUCACCUUCUCUGAGAGAUUAACA,0.737 ± 0.043
6,UUCACUGUCACCGUCUCUGAGAGAUUAACA,0.509 ± 0.022
7,UUCACAGUCACCUUCUGUGAGAGAUUAACA,0.363 ± 0.035
8,UAGUGACAGACCUUCUCUGAGAGAUAUACA,0.0324 ± 0.0083
9,UUCACAGUCACCUUCUCUGAGAGAUUAAGA,0.137 ± 0.027
10,UACACUGUCCACCUUCUCUGAGAGAUUAACA,0.496 ± 0.038
11,UUCACUGUCUCCUUCACUGAGAGAUUAACA,0.393 ± 0.032
12,UUCUGAGUCACCUUCUCUGAGAGAUUAACA,0.657 ± 0.059
13,UAGACUGUACACCUUCUCUGAGAGAUUAACA,0.779 ± 0.055
14,UAGUGACUCACGUUCUCUGACAGAUUAACA,0.00367 ± 0.0032
15,UACACUGUCACCUUCUCUGAGAGAUAUUGA [g6:g28:cont:t1A],0.0488 ± 0.017
16,UAGUGACACACCAUCUCUGAGAGAUUAACA,0.274 ± 0.027
17,AUCACUGUCACUCUUCUCUGAGAGAUUAACA,0.53 ± 0.035
18,UAGUGUCUCACCUUCUCUGAGAGAUUAUCA,0.239 ± 0.033
19,UAGUGAGACACCUUCUCUGAGAGAUUAAGA,0.0909 ± 0.019
20,UAGUGUGUCAGCUUCUCUGAGAGAUUAACA,0.561 ± 0.032
21,AUGAGUGUCACCUUCUCUGAGAGAUUAACA,0.706 ± 0.032
22,AUCACUGUCACCUUCUCUCUGAGAUUAACA,0.0402 ± 0.0095
23,UAGUCUGUCACCUUCUCUGAGAGAAAUACA,0.0823 ± 0.015
24,AUCACUGUCACCGUCUCUGAGAGAUUAACA,0.608 ± 0.038
25,UUCACUGUCAGCUUCUCUGAGAGAUUAUCA,0.24 ± 0.027

row,Sequence,pre-steady-state target cleavage rate
1,UAGUCUGUCACGCUUCUCUGAGAGAUUAACA,0.506 ± 0.025
2,UACAGUGUCACCUACUCUGAGAGAUUAACA,0.585 ± 0.038
3,UACACUGUCUGCUUCUCUGAGAGAUUAACA,0.708 ± 0.043
4,UAGUGACUCACCUUCUCUGACUGAUUAACA,0.00516 ± 0.0026
5,UUCUCUGUCACGUUCUCUGAGAGAUUAACA,0.564 ± 0.026
6,UAGUCGGUCACCUUCUCUGAGAGAUUAACA,0.73 ± 0.037
7,UAGUGACUCACCUUCUCUGAGAGAAUAAGA,0.02 ± 0.0073
8,UUCACUCUCACCUUCUCUGAGAGAUUAACA,0.54 ± 0.028
9,UACGCUGUCACCUUCUCUGAGAGAUUAACA,0.745 ± 0.038
10,UACACUGUCAGCUUCUCUGAGAGAUUAACA,0.655 ± 0.027
11,UAGUGUGUCUCCUUCUCUGACAGAUUAACA,0.386 ± 0.03
12,UAGACUCACACCUUCUCUGAGAGAUAUUGA,0.0233 ± 0.0066
13,UAGUCUGUCACCAUCUCUGAGAGAUUAAGA,0.0769 ± 0.013
14,UACACUGGCACCUUCUCUGAGAGAUUAACA,0.453 ± 0.12
15,UAGACAGUCACCUUCUCUGAGAGAUUAUCA,0.252 ± 0.029
16,UUCACUGCCACCUUCUCUGAGAGAUUAACA,0.611 ± 0.023
17,AACACUGUCACCUUCUCUGAGAGAUUAUGA,0.101 ± 0.021
18,UAGUGACUCACGAUCUCUGAGAGAUUAACA,0.00958 ± 0.0018
19,UAGUGACAGACCUUCACUGAGAGUUUAACA,0.0305 ± 0.011
20,AUCACUGUCACCUUCUCUGAGAGAUUAACA [g2:g30:cont:t1A],0.734 ± 0.035
21,UACACUGUCACCUUCACUGAGAGUUUAACA,0.356 ± 0.081
22,UACACCUGUCACCUUCUCUGAGAGAUUAACA,0.79 ± 0.051
23,UACAACUGUCACCUUCUCUGAGAGAUUAACA,0.744 ± 0.042
24,UACACUGUCACCUUCACUGAGAGAUUUUGA,0.302 ± 0.099
25,UACACUGUCACCUUCUCUGAGACAUUUUGA,0.00497 ± 0.0047

row,Sequence,pre-steady-state target cleavage rate
1,UAGUCUGUCACCAUCUCUGAGAGAUUAUGA,0.021 ± 0.0082
2,AUCACUGGUCACCUUCUCUGAGAGAUUAACA,0.742 ± 0.047
3,AUCACUCAGACCUUCUCUGAGAGAUUAACA,0.433 ± 0.024
4,UAGUGACAGACCUUCACUGAGAGAUAAACA,0.0224 ± 0.007
5,UAGUGACACACCUUCACUGAGAGAAUAACA,0.0335 ± 0.0091
6,UAGUGUGUCACCAUCUCUGAGAGAUUAACA,0.609 ± 0.037
7,UAGACUUCACCUUCUCUGAGAGAUUAACA,0.576 ± 0.04
8,UAGACUGUCAGCUUCUCUGAGAGUUUAACA,0.0686 ± 0.011
9,UACACUCUCACCAUCUCUGAGAGAUUAACA,0.406 ± 0.028
10,AUCACGUGUCACCUUCUCUGAGAGAUUAACA,0.63 ± 0.03
11,UUCACUGUCACGCUUCUCUGAGAGAUUAACA,0.51 ± 0.02
12,UACACUGUCACCUUCACUGAGACAUUAACA,0.19 ± 0.025
13,AUCAGACUCACCUUCUCUGAGAGAUUAACA,0.726 ± 0.045
14,UAGUGUGUCACCUUCUCUGAGAGAUUAUCA,0.219 ± 0.026
15,UAGACUGUCACCAUCUCUGUGAGAUUAACA,0.155 ± 0.013
16,UUCGACUGUCACCUUCUCUGAGAGAUUAACA,0.859 ± 0.06
17,UAGACUGUCACCUUCUCUGAGAGAUUAAUA,0.414 ± 0.035
18,UAGACUGUCACCUUCUCUGAGAAGAUUAACA,0.0399 ± 0.0084
19,AACACUGUCAGCUUCUCUGAGAGAUUAACA,0.753 ± 0.039
20,UAGUGACUGCACCUUCUCUGAGAGAUUAACA,0.77 ± 0.05
21,UACACUGUCACCUCCUCUGAGAGAUUAACA,0.731 ± 0.026
22,UAGUCUGUCACCGUUCUCUGAGAGAUUAACA,0.651 ± 0.041
23,AUCACUGUCACCUAGUCUGAGAGAUUUUGA,0.0964 ± 0.023
24,UAGUGUGUCACCUUCUCUGAGUGAUUAUCA,0.00944 ± 0.0044
25,UUCACUGUCUCCUUCUCUGAGAGAUUAUGA,0.122 ± 0.034
